Reference: PubChem BioAssay (NCI)
The panel holds about 83,000 compounds, 20% with a hit somewhere; the sample as a whole holds those more often.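 48-hour exposure, single concentration, 96-well plates; percent growth endpoint where 0 means no net growth. Active: below 10.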 Activity calls are given as the source filed them.

How the values were obtained:
Experiment in all cases: NCI-60 one-dose screen, 48 h (100 = growth as untreated, 0 = no growth, -100 = all killed)
NCI-H226 lung = conditions: 10 µM
NCI-H322M lung = conditions: 10 µM
HOP-62 NSCLC = conditions: 10 µM
NCI-H522 lung = conditions: 10 µM
COLO 205 colon = conditions: 10 µM
DU-145 prostate = conditions: 10 µM
SF-268 CNS = conditions: 10 µM
SF-295 CNS = conditions: 10 µM
SF-539 CNS = conditions: 10 µM
M14 melanoma = conditions: 10 µM
HCT-15 colon = conditions: 10 µM
SNB-75 CNS = conditions: 10 µM
SNB-19 CNS = conditions: 10 µM
U251 CNS = conditions: 10 µM
PC-3 prostate = conditions: 10 µM
SK-MEL-5 melanoma = conditions: 10 µM
UACC-62 melanoma = conditions: 10 µM
SK-MEL-28 melanoma = conditions: 10 µM
SK-MEL-2 melanoma = conditions: 10 µM
HL-60(TB) leukemia = conditions: 10 µM unless noted

| SMILES | growth (NCI-H226 lung) | growth (NCI-H322M lung) | growth (HOP-62 NSCLC) | growth (NCI-H522 lung) | growth (COLO 205 colon) | growth (DU-145 prostate) | growth (SF-268 CNS) | growth (SF-295 CNS) | growth (SF-539 CNS) | growth (M14 melanoma) | growth (HCT-15 colon) | growth (SNB-75 CNS) | growth (SNB-19 CNS) | growth (U251 CNS) | growth (PC-3 prostate) | growth (SK-MEL-5 melanoma) | growth (UACC-62 melanoma) | growth (SK-MEL-28 melanoma) | growth (SK-MEL-2 melanoma) | growth (HL-60(TB) leukemia) |
| --- | --- | --- | --- | --- | --- | --- | --- | --- | --- | --- | --- | --- | --- | --- | --- | --- | --- | --- | --- | --- |
| CC(=O)Oc1ccccc1C(=O)NC([Se])=NC1CCCCC1 | -21% (active) | 0.722% (active) | 9.51% (active) | -95.7% (active) | 28.9% (inactive) | 20% (inactive) | 66.1% (inactive) | -8.45% (active) | -84.7% (active) | 20.7% (inactive) | 3.57% (active) | -75.3% (active) | 12.3% (inactive) | 24.2% (inactive) | 44.6% (inactive) | -80% (active) | -57.5% (active) | -14.7% (active) | -43.7% (active) | 7.53% (active) |
| COc1cc2cc(C(=O)N3C[C@@H](CCl)c4c3cc(OC(=O)N3CCN(C)[C@@H]5CSSC[C@H]53)c3ccccc43)[nH]c2c(OC)c1OC | -42.7% (active) | -12.4% (active) | -19.1% (active) | -68% (active) | -59.2% (active) | 1.52% (active) | 2.46% (active) | -43.2% (active) | -96% (active) | -76.2% (active) | -18.7% (active) | -74.3% (active) | -15.4% (active) | -14.6% (active) | -24.8% (active) | -100% (active) | -92.9% (active) | -94.8% (active) | -91.8% (active) | -43.4% (active) |
| COCCOCCOCCOc1ccc(-n2cc(-c3ccc(O[C@H]4O[C@@H]5OC6(C)CC[C@H]7[C@H](C)CC[C@@H]([C@H]4C)[C@@]57OO6)cc3)nn2)cc1 | 79.7% (inactive) | 86.1% (inactive) | 73.6% (inactive) | -21.3% (active) | -11.4% (active) | 42.6% (inactive) | 59% (inactive) | 40.4% (inactive) | 47.6% (inactive) | 32% (inactive) | 12.7% (inactive) | 66.5% (inactive) | 64% (inactive) | 73% (inactive) | 28% (inactive) | -24.4% (active) | 37.3% (inactive) | 44.6% (inactive) | 16.8% (inactive) | – |
| O=C(NC([Se])=NC1CCCCC1)c1ccccc1 | 58.7% (inactive) | 4.78% (active) | 15.3% (inactive) | -30.9% (active) | 49.2% (inactive) | 46.2% (inactive) | 96.2% (inactive) | 8.53% (active) | 14.3% (inactive) | 69.8% (inactive) | 44% (inactive) | 17.8% (inactive) | 24.6% (inactive) | 49.2% (inactive) | 51.3% (inactive) | 18% (inactive) | 9.12% (active) | 33.3% (inactive) | -2.88% (active) | – |
| CC(=O)Oc1ccccc1C(=O)[Se]C(=NC(C)C)NC(C)C | -67.2% (active) | -82.6% (active) | -70.9% (active) | -97% (active) | -69% (active) | -92.6% (active) | -30.9% (active) | -79% (active) | -98% (active) | -92.7% (active) | -45.6% (active) | -94.6% (active) | -88.5% (active) | -87.8% (active) | -62.9% (active) | -84.4% (active) | -44.2% (active) | -85.5% (active) | -79.4% (active) | -41.3% (active) |
| O=C(NCCCCC(c1ccc(F)cc1)c1ccc(F)cc1)Nc1ccc([N+](=O)[O-])c(C(F)(F)F)c1 | 0.603% (active) | 6.54% (active) | -29% (active) | -16.9% (active) | -100% (active) | 20.9% (inactive) | 18.5% (inactive) | -4.61% (active) | -28.2% (active) | -23.1% (active) | 0.604% (active) | -9.8% (active) | 17.1% (inactive) | 2.48% (active) | -4.82% (active) | -100% (active) | -14.9% (active) | 16.5% (inactive) | -71% (active) | – |
| CC[C@]12C=CCN3CC[C@@]4(c5ccc(OC)cc5N(C)[C@H]4[C@@](O)(C(=O)OC)[C@@H]1OC(=O)CCCC[P+](c1ccc(C)cc1)(c1ccc(C)cc1)c1ccc(C)cc1)[C@@H]32 | -78.6% (active) | -97.6% (active) | -84% (active) | -82.7% (active) | -64.1% (active) | -84.5% (active) | -61.1% (active) | -91.8% (active) | -98.7% (active) | -88.3% (active) | -90.1% (active) | -87.6% (active) | -96.5% (active) | -93.6% (active) | -73.2% (active) | -98.5% (active) | -97.4% (active) | -97.8% (active) | -87.3% (active) | -42.2% (active) |
| CC[C@]12C=CCN3CC[C@@]4(c5ccc(OC)cc5N(C)[C@H]4[C@@](O)(C(=O)OC)[C@@H]1OC(=O)CCC[P+](C1CCCCC1)(C1CCCCC1)C1CCCCC1)[C@@H]32 | -20% (active) | 24.5% (inactive) | 4.26% (active) | -82.2% (active) | -63.6% (active) | 15.7% (inactive) | -54.1% (active) | -13.5% (active) | -86.5% (active) | -78% (active) | 76.6% (inactive) | -61.4% (active) | -60% (active) | -82.5% (active) | -12% (active) | -98.4% (active) | -97.3% (active) | -85.9% (active) | -84.9% (active) | -37.1% (active) |
| COc1cc2cc(C(=O)N3C[C@@H](CCl)c4c3cc(OC(=O)N3CCN(C)[C@@H]5CSSC[C@@H]53)c3ccccc43)[nH]c2c(OC)c1OC | -26.1% (active) | -7.87% (active) | -32.3% (active) | -55.8% (active) | -55.6% (active) | -4.86% (active) | -17.8% (active) | -8.99% (active) | -72.4% (active) | -79% (active) | 1.23% (active) | -87.6% (active) | -9.25% (active) | 7.22% (active) | -1.7% (active) | -32.2% (active) | -91.4% (active) | -62.6% (active) | -89% (active) | 1.55% (active) |
| CC1=C(CCC=NNC(N)=O)C2=C(C)C3(CC3)[C@@](C)(O)C(=O)C2=C1 | -71.7% (active) | -13% (active) | -78.8% (active) | -90.4% (active) | -91.4% (active) | -29.2% (active) | -31.4% (active) | 1.93% (active) | -99.1% (active) | -35.8% (active) | -49.2% (active) | -96.2% (active) | -38.6% (active) | -77.4% (active) | 2.58% (active) | -100% (active) | -88.1% (active) | -79.8% (active) | -76.9% (active) | – |
| CC12OOC(C)(OO1)C2CCC(=O)NCCNc1ccnc2cc(Cl)ccc12 (centres undefined) | 93.7% (inactive) | 97.4% (inactive) | 89.9% (inactive) | -61.6% (active) | 73% (inactive) | 104% (inactive) | 95.6% (inactive) | 91.1% (inactive) | 102% (inactive) | 105% (inactive) | 95.2% (inactive) | 101% (inactive) | 98.2% (inactive) | 110% (inactive) | 98% (inactive) | 93.9% (inactive) | 91.8% (inactive) | 104% (inactive) | 105% (inactive) | 88.9% (inactive) |
| CC(=C\C(=O)Oc1ccc2c3c1OC1C(O)CCC4(O)C(C2)N(CC2CCC2)CCC314)/C=C1\CCCc2ccccc21 (centres undefined) | 56.3% (inactive) | 69.9% (inactive) | 85.6% (inactive) | 47.2% (inactive) | 39.4% (inactive) | 82.1% (inactive) | 73.5% (inactive) | 63.2% (inactive) | 67.8% (inactive) | -51.4% (active) | 7.2% (active) | 59.8% (inactive) | 70.5% (inactive) | 47.4% (inactive) | 40.8% (inactive) | 45.5% (inactive) | -16.4% (active) | 17.1% (inactive) | 84.3% (inactive) | – |
| O=C(/C=C/c1ccc(F)cc1)c1nc2ccccc2n1Cc1ccc(Br)cc1 | -66.2% (active) | -24.8% (active) | -68.6% (active) | -64% (active) | -82.4% (active) | -42.2% (active) | -4.4% (active) | -87.5% (active) | -92.5% (active) | -57.7% (active) | -73.9% (active) | 44.5% (inactive) | -63.7% (active) | -91.8% (active) | -39.4% (active) | -76.2% (active) | -84% (active) | -58.4% (active) | -61.3% (active) | -21.8% (active) |
| O=C(/C=C/c1cccc(Br)c1)c1nc2ccccc2n1Cc1ccc(Br)cc1 | -67.7% (active) | 51.9% (inactive) | -42% (active) | -53.4% (active) | -34.1% (active) | 4.37% (active) | 26.8% (inactive) | -19.7% (active) | -66% (active) | -31.7% (active) | -78% (active) | 59.7% (inactive) | -67% (active) | -83.3% (active) | 0.947% (active) | -26.4% (active) | -82.5% (active) | -53.4% (active) | -42.3% (active) | – |
| CCOP(=O)(OCC)C(NC(C)=O)C(=O)SCCN (centres undefined) | 106% (inactive) | 102% (inactive) | 107% (inactive) | 98.7% (inactive) | 128% (inactive) | 122% (inactive) | 125% (inactive) | 93.2% (inactive) | 97.5% (inactive) | 106% (inactive) | 102% (inactive) | 99.1% (inactive) | 96.9% (inactive) | 106% (inactive) | 116% (inactive) | 99.1% (inactive) | 95.8% (inactive) | 108% (inactive) | 112% (inactive) | 99.2% (inactive) |
| CC[C@]12C=CCN3CC[C@@]4(c5ccc(OC)cc5N(C)[C@H]4[C@@](O)(C(=O)OC)[C@@H]1OC(=O)CCC[P+](c1ccc(C)cc1)(c1ccc(C)cc1)c1ccc(C)cc1)[C@@H]32 | -77.4% (active) | -98.4% (active) | -81.6% (active) | -86.3% (active) | -50.2% (active) | -78.5% (active) | -46.3% (active) | -89.1% (active) | -96.6% (active) | -85.3% (active) | -91% (active) | -61.2% (active) | -97.3% (active) | -91.2% (active) | -83.3% (active) | -99.4% (active) | -96.8% (active) | -96.6% (active) | -85.4% (active) | -47.5% (active) |
